Results taken from PubChem BioAssay (EPA / NIEHS).
Active and inactive are the calls of the source. The calls were made as follows: active = hit-call score of the fitted dose curve at least 0.9, where 1 is the maximum; inactive = score below 0.9.

The compounds below were run on Apoptosis regulator Bcl-2 (Homo sapiens) (UniProt P10415) (assay: LTEA_HepaRG_BCL2: Life Technologies and Expression Analysis (LTEA) Assay for Bcl-2 gene using HepaRG (AID 2283475;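 also: BCL2 transcript by TaqMan qRT-PCR normalised to ACTB GAPDH and POLR2A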)). Details: mRNA level, 48 h; actives raise or lower the signal.
Sequence of Apoptosis regulator Bcl-2 (Homo sapiens) (P10415 whole entry, looked up): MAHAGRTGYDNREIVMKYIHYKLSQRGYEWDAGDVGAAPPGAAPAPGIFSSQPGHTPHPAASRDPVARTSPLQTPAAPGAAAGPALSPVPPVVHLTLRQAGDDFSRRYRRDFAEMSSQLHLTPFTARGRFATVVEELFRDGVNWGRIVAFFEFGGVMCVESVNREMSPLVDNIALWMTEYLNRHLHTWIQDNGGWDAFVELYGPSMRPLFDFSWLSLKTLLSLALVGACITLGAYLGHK
Experimental: LTEA_HepaRG is a cell based, multiplexed-readout assay that uses HepaRG, a human liver cell line, with measurements taken at 48 hours after chemical dosing on a 96-well plate.LTEA_HepaRG_BCL2 is one of 102 assay component(s) measured in the LTEA HepaRG cell culture assay. It is a marker of Cell proliferation, survival, death.Data from the assay component LTEA_HepaRG_BCL2 was analyzed into 1 endpoint. This assay endpoint, LTEA_HepaRG_BCL2, was analyzed with bidirectional fitting relative to DMSO as the negative control and baseline of activity. Using a type of inducible reporter, measures of mRNA induction for gain or loss-of-signal activity can be used to understand regulation of transcription factor activity. To generalize the intended target to other relatable targets, this assay endpoint is annotated to the cell cycle intended target family, where the subfamily is Cell proliferation, survival, death.
A total of 1060 chemcials from the ToxCast library were tested in eight-point concentration-response experiments. Cell culture and cytotoxicity assays were conducted at Thermo Fisher Scientific's Custom Services facility (Madison, WI). A single lot of human HepaRG cells (Thermo Fisher Scientific, Frederick, MD) was used for the cell culture experiments. 96-well format collagen type I coated plates of human HepaRG cells were prepared using established methods. Briefly, cryopreserved HepaRG cells were thawed, plated at a density of approximately 100,000 cells/well in HepaRG Thaw, Plate, and General Purpose media (HPRG770, Thermo Fisher Scientific), and incubated for 48 hours. 0.5% DMSO was selected as vehicle control to balance the requisite need of DMSO in HepaRG cultures to maintain differentiation (for example, baseline metabolism, proportions of hepatocytes vs. cholangiocytes), while enabling further hepatic receptor pathway activation (for example, PXR and CAR) in response to chemical exposure. 48 hours after plating, the culture medium was replaced with HepaRG Serum-Free Incudtion Media. Cells were exposed to each test chemical in duplicate and maintained in CO2 incubators for another 48 hours. Chemical plates were thawed to room temperature and 200x concentrations of treatment groups were prepared. 8-point conentration-reponse curves were made with the highest exposure at 100 uM, followed by half-log dilutions, all in 0.5% DMSO. Each test plate contained variouse controls, induction positive controls (1mM phenobarbital), cytotoxicity positive controls ([…] aflatoxin B1), vehicle controls (0.5% DMSO), and total lysis controls (0.5% DMSO). Cell morphology images were taken using an Essen IncuCyte FLR automated microscope, with six 96-well plates imaged in about 24 minutes. Images were captured and exported and JPEG files. Spent culture media was transfered to black-well plates for the LDH assay, and remaining media was sorted at -80 C for later use. Cells were treated with RLT buffer and frozen until shipped for gene expression analysis. Total RNA was isolated from the cell suspension in 75 uL of Buffer RLT (Qiagen, Germantown, MD 20874) by Quintiles/Expression Analysis (Durham, NC) using a custom isolation procedure. Total RNA from each plate well was transferred to a preamplification plate. Fluidigm's 96.96 Dynamic ArrayTM (Fluidigm, Amsterdam, the Netherlands) technology was used for gene expression analyses by quantitative reverse transcription polymerase chain reaction (qRT-PCR, performed by Quintiles/Expression Analysis, Durham, NC)89. Standard TaqManTM Assays (Applied Biosystems/ThermoFisher Scientific, Foster City, CA) were used to assess the expression of 93 genes selected based on their selectivity and sensitivity to important hepatic receptors known to be modulated by environmental chemicals; importance in human hepatocyte functionality; and hepatotoxicity. […]

**Q.** For Cc1cn([C@H]2C=C[C@@H](CO)O2)c(=O)[nH]c1=O, which outcome is on record?
**A.** inactive

**Q.** With CCC(C)N(C)C(=O)c1cc2ccccc2c(-c2ccccc2Cl)n1 (stereo not given) as the compound, how does the outcome read?
**A.** inactive

**Q.** CN(C)C(=O)NC1(c2ccccc2)CCN(CCC[C@]2(c3ccc(Cl)c(Cl)c3)CCCN(C(=O)c3ccccc3)C2)CC1 was tested. Which outcome did it give?
**A.** inactive

**Q.** For CCCCCCCC(=O)OC, which outcome is on record?
**A.** inactive

**Q.** With Cn1cnc2c1c(=O)[nH]c(=O)n2C as the compound, how does the outcome read?
**A.** inactive

**Q.** With CC(=O)O as the compound, how does the outcome read?
**A.** inactive

**Q.** Which outcome does the source give for CC(C)OC(=O)C(C)(C)Oc1ccc(C(=O)c2ccc(Cl)cc2)cc1 here?
**A.** inactive

**Q.** Which AC50 does the source give for CCc1nc(N)nc(N)c1-c1ccc(Cl)cc1 here?
**A.** 50 µM (active)

**Q.** Which outcome does the source give for CC(COCC(C)OC(=O)c1ccccc1)OC(=O)c1ccccc1 (stereo not given) here?
**A.** inactive

**Q.** For O=C1c2c(O)cccc2Cc2cccc(O)c21, which outcome is on record?
**A.** inactive

**Q.** For O=C1CCCCC1, which outcome is on record?
**A.** inactive

**Q.** O=Cc1ccccc1C=O was tested. Which outcome did it give?
**A.** inactive

**Q.** Which outcome does the source give for O=C(Oc1ccccc1)c1cccc(C(=O)Oc2ccccc2)c1 here?
**A.** inactive

**Q.** For OCC(CO)n1cnc(-c2ccc(F)cc2)c1-c1ccnc(Oc2ccccc2)n1, which outcome is on record?
**A.** inactive

**Q.** For COC(=O)CCCC(=O)OC, which outcome is on record?
**A.** inactive

**Q.** For NC1CCCCC1, which outcome is on record?
**A.** inactive

**Q.** For Cc1occc(=O)c1O, which outcome is on record?
**A.** inactive

**Q.** For CCc1cc(C2=C(C(=O)O)N(c3ccccc3C(F)(F)F)S(=O)(=O)c3ccccc32)cc2c1OCO2, which AC50 is on record?
**A.** 79.9 µM (active)

**Q.** How did the outcome turn out when COC(=O)CCC(=O)OC was run?
**A.** inactive

**Q.** How did the outcome turn out when CC(=O)OCC(COC(C)=O)OC(C)=O was run?
**A.** inactive

**Q.** With COc1ccc(C(=O)Nc2nc3ccccc3c(NCc3ccccc3)c2C#N)cc1 as the compound, how does the outcome read?
**A.** inactive

**Q.** Which outcome does the source give for C=CCc1ccc(OC)c(OC)c1 here?
**A.** inactive

**Q.** For O=C(O)c1[nH]n(-c2ccc(S(=O)(=O)O)cc2)c(=O)c1N=Nc1ccc(S(=O)(=O)O)cc1, which outcome is on record?
**A.** inactive

**Q.** NC=O was tested. Which outcome did it give?
**A.** inactive

**Q.** Which outcome does the source give for CC(=O)[C@@]1(O)CC[C@H]2[C@@H]3CCC4=CC(=O)CC[C@]4(C)[C@H]3CC[C@@]21C here?
**A.** inactive

**Q.** With O=C(N[C@@H](c1ccccc1)[C@@H]1CCCCN1)c1cccc(C(F)(F)F)c1Cl as the compound, how does the outcome read?
**A.** inactive

**Q.** O=C1OC(c2ccc(O)cc2)(c2ccc(O)cc2)c2ccccc21 was tested. Which AC50 did it give?
**A.** 50 µM (active)

**Q.** CCCCC(CC)COP(=O)(OCC(CC)CCCC)OCC(CC)CCCC (stereo not given) was tested. Which outcome did it give?
**A.** inactive

**Q.** CC(C)(O)c1ccc(CNC(=O)c2cccnc2Oc2ccc(F)cc2)cc1 was tested. Which outcome did it give?
**A.** inactive

**Q.** CC(N)=O was tested. Which outcome did it give?
**A.** inactive

**Q.** How did the outcome turn out when c1ccc2occc2c1 was run?
**A.** inactive

**Q.** CCCCc1nc2cccnc2n1Cc1ccc(-c2ccccc2-c2nnn[nH]2)cc1 was tested. Which outcome did it give?
**A.** inactive

**Q.** O=C(NS(=O)(=O)/C=C/c1cccs1)c1ccc(F)cc1Br was tested. Which outcome did it give?
**A.** inactive

**Q.** Which outcome does the source give for CCCCCCCCCCCCCCOS(=O)(=O)O here?
**A.** inactive

**Q.** How did the outcome turn out when CC(C)c1cccc(C(C)C)c1NC(=O)NS(=O)(=O)c1cc(C(C)(C)O)co1 was run?
**A.** inactive

**Q.** With O=NO as the compound, how does the outcome read?
**A.** inactive

**Q.** With CC1(C)C(=O)NC(=O)N1CO as the compound, how does the outcome read?
**A.** inactive

**Q.** How did the outcome turn out when NC(=Nc1ccccc1)Nc1ccccc1 was run?
**A.** inactive

**Q.** Cc1cc(Cc2ccc(N)c(C)c2)ccc1N was tested. Which outcome did it give?
**A.** inactive

**Q.** CN(C)CCCN(C)CCCN(C)C was tested. Which outcome did it give?
**A.** inactive
